# Source: PubChem BioAssay (EPA / NIEHS)
# Records with an inconclusive call do not appear. Calls of active or inactive are those of the source. The calls were made as follows: active = hit-call score of the fitted dose curve at least 0.9, where 1 is the maximum; inconclusive = response in the unintended direction; inactive = score below 0.9.
# Read-out: glucuronosyltransferase (UGT1A1), UGT1A1 (gene 54658)
# Experiment: CLD_UGT1A1_48hr: CellzDirect (CLD) Gene Expression Assay for glucuronosyltransferase (UGT1A1) at 48 hours (AID 2283709);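 also: actives increase expression relative to DMSO so potency refers to induction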
# Protocol: CLD_48hr is a cell-based, multiplexed-readout assay that uses hepatocyte, a human liver primary cell, with measurements taken at 48 hours after chemical dosing in a 96-well plate.CLD_UGT1A1_48hr is one of 16 assay component(s) measured or calculated from the CLD_48hr assay. It is designed to make measurements of mRNA induction, a form of inducible reporter, as detected with chemiluminescence signals by Quantitative Nuclease Protection Assay (qNPA) technology.Data from the assay component CLD_UGT1A1_48hr was analyzed at the endpoint, CLD_UGT1A1_48hr, in the positive analysis fitting direction relative to DMSO as the negative control and baseline of activity. Using a type of inducible reporter, gain-of-signal activity can be used to understand changes in the reporter gene as they relate to the gene UGT1A1. Furthermore, this assay endpoint can be referred to as a primary readout. To generalize the intended target to other relatable targets, this assay endpoint is annotated to the transferase intended target family, where subfamily is glucuronosyltransferase.
# Human hepatocyte cultures were treated daily for two consecutive days with fresh dosing solutions containing appropriate concentrations of the 320 ToxCast chemicals (chemical identities were blinded to CellzDirect and other ToxCast collaborators), vehicle control (0.2% DMSO), and positive control inducers as summarized in Table 1. Due to the large number of treatment groups and chemicals examined, the ToxCast chemicals were divided into two groups (spanning two independent cultures of hepatocytes from separate donor preparations (Hu778: ToxCast plates 1 and 2; Hu776: ToxCast plates 3 and 4). Each preparation of human hepatocyte cultures was treated with respective vehicle control, medium only control, set of six positive controls/reference chemicals for the five hepatic receptor pathways, and a subset of eight of the ToxCast chemicals (indoxacarb, pyrithiobac-sodium, norflurazon, cyhalofop-butyl, methomyl, thiram, acetochlor, and propiconazole). These replicate data, coupled with internal replicates designed within the blinded ToxCast chemical library, provided additional data to evaluate interindividual differences between hepatocyte preparations and their potential impact on chemical profiles.Cell morphology and integrity were evaluated using phase-contrast microscopy as an indicator of hepatocyte cell health (Tyson & Green, 1987). Cultures for each treatment group (i.e., media, vehicle [0.2% DMSO], positive control inducers [multiple concentrations], and the ToxCast chemicals [multiple concentrations]) were observed and cell morphology was assessed relative to vehicle control cultures at each harvest time point (0, 6, 24, or 48 h). […] Images were evaluated at the conclusion of the study to assess changes in cell integrity and account for the effects of chemical exposure on uncharacteristic changes in concentration-dependent gene expression profiles. The results from these determinations of apparent cytotoxicity were annotated (yes/no) alongside the corresponding qNPA data for reference.At the conclusion of each treatment period, hepatocyte cultures (96-well) were washed with 1 volume of HBSS, lysed by addition of 25 ul ArrayPlate lysis buffer (HTG, Tucson, AZ), and 70 ul/well of Denaturation Oil, denatured by incubation at 95C for 10 min, and frozen at approximately -70C until analysis by nuclease protection assay (qNPA) (Roberts et al., 2007). For qNPA analysis, cell lysates were thawed at 50C for approximately 30 min, qNPA probes were added, and samples were incubated at 95C for 10 min to begin the detection process by denaturing the target RNA, dissociating the duplexes and secondary structure hybridization. At the conclusion of the hybridization period, S1 nuclease reagent was added to each sample to digest all nonprotected nucleotides at 50C for 60-90 min. […]
Compound,AC50,outcome
CCCN(CCC)c1c([N+](=O)[O-])cc(C(F)(F)F)cc1[N+](=O)[O-],3.27 µM (active),
COC(=O)c1ccccc1CS(=O)(=O)NC(=O)Nc1nc(OC)cc(OC)n1,,inactive
COP(=O)(OC)OC=C(Cl)Cl,,inactive
O=[N+]([O-])/N=C1\NCCN1Cc1ccc(Cl)nc1,,inactive
CN1CSC(=S)N(C)C1,,inactive
O=C1c2ccccc2C(=O)N1SC(Cl)(Cl)Cl,,inactive
COC(=O)c1ccccc1S(=O)(=O)NC(=O)N(C)c1nc(C)nc(OC)n1,,inactive
CCC(C)(NC(=O)c1cc(Cl)c(C)c(Cl)c1)C(=O)CCl (stereo not given),,inactive
Oc1cc(Cl)ccc1Oc1ccc(Cl)cc1Cl,,inactive
CNC(=O)/C=C(\C)OP(=O)(OC)OC,,inactive
N#CN,,inactive
Cc1cc(C)nc(NC(=O)NS(=O)(=O)c2ccccc2C(=O)OC2COC2)n1,,inactive
COc1cc(OC)nc(NC(=O)NS(=O)(=O)c2cc(NC=O)ccc2C(=O)N(C)C)n1,,inactive
O=C(O)CCCOc1ccc(Cl)cc1Cl,,inactive
Cc1[nH]c(=O)n(C(C)(C)C)c(=O)c1Cl,,inactive
Clc1ccccc1-c1nnc(-c2ccccc2Cl)nn1,,inactive
C#CCN1C(=O)COc2cc(F)c(N3C(=O)C4=C(CCCC4)C3=O)cc21,,inactive
Oc1ccc(Cl)cc1Cc1ccccc1,,inactive
O=C(O)COc1ccc(Cl)cc1Cl,,inactive
ClC1C(Cl)C(Cl)C(Cl)C(Cl)C1Cl (stereo not given),,inactive

Compound,AC50,outcome
O=C(Nc1ccccc1)Nc1cnns1,9.87 µM (active),
CC1(C)C(C=C(Cl)Cl)C1C(=O)OC(C#N)c1ccc(F)c(Oc2ccccc2)c1 (stereo not given),,inactive
CCC(C)(C)C(=O)OC1=C(c2ccc(Cl)cc2Cl)C(=O)OC12CCCCC2,,inactive
O=C(O)C(F)(F)C(F)(F)C(F)(F)C(F)(F)C(F)(F)C(F)(F)C(F)(F)F,,inactive
CNC(=O)Oc1cccc(N=CN(C)C)c1,,inactive
CNC(=O)Oc1ccccc1OC(C)C,,inactive
CCN(CC)C(=O)SCc1ccc(Cl)cc1,20 µM (active),
COC(=O)c1ccccc1S(=O)(=O)NC(=O)Nc1nc(C)nc(OC)n1,,inactive
O=S(=O)(O)C(F)(F)C(F)(F)C(F)(F)C(F)(F)C(F)(F)C(F)(F)C(F)(F)C(F)(F)F,,inactive
CCOCN(C(=O)CCl)c1c(C)cccc1CC,,inactive
COP(=S)(OC)Oc1ccc([N+](=O)[O-])cc1,6.74 µM (active),
OCCOc1ccccc1,,inactive
CCOC1Oc2ccc(OS(C)(=O)=O)cc2C1(C)C (stereo not given),,inactive
CC(C)(C)C(O)/C(=C\c1ccc(Cl)cc1Cl)n1cncn1 (stereo not given),,inactive
C[C@H]1[C@H](c2ccc(Cl)cc2)SC(=O)N1C(=O)NC1CCCCC1,,inactive
O=S1OCC2C(CO1)C1(Cl)C(Cl)=C(Cl)C2(Cl)C1(Cl)Cl (stereo not given),,inactive
O=C(NC(=O)c1c(F)cccc1F)Nc1ccc(OC(F)(F)C(F)OC(F)(F)F)c(Cl)c1 (stereo not given),,inactive
COP(=S)(OC)Oc1ccc(SC)c(C)c1,,inactive
CC(C)N(C(=O)COc1nnc(C(F)(F)F)s1)c1ccc(F)cc1,,inactive
CCC(C)Nc1c([N+](=O)[O-])cc(C(C)(C)C)cc1[N+](=O)[O-] (stereo not given),2.8 µM (active),
